Our source for the AC50 and activity, negative = inhibition values is PubChem BioAssay AID1851 (National Center for Advancing Translational Sciences (NCATS), 2009).

Where “and” joins values, the source holds several entries; their conditions need not be identical. Equal values may be shown once. Out of some 16,000 compounds screened, about 5,700 (36%) were called active. Roughly 24% stayed inconclusive and do not appear here. Some of the results follow. Unmarked numbers belong to inactive results. Calls follow the shape of the dose curve; as a rule, active = well fitted curve in the direction sought with a large enough effect; inconclusive = small, poorly fitted or top-dose-only effect, or effect the other way; inactive = no such curve, though single readings can be large or run the other way.
% is scaled to controls: 0 for no effect and ±100 for the full control effect.

Cytochrome P450 1A2 (Homo sapiens), sequence (P05177 whole entry, looked up): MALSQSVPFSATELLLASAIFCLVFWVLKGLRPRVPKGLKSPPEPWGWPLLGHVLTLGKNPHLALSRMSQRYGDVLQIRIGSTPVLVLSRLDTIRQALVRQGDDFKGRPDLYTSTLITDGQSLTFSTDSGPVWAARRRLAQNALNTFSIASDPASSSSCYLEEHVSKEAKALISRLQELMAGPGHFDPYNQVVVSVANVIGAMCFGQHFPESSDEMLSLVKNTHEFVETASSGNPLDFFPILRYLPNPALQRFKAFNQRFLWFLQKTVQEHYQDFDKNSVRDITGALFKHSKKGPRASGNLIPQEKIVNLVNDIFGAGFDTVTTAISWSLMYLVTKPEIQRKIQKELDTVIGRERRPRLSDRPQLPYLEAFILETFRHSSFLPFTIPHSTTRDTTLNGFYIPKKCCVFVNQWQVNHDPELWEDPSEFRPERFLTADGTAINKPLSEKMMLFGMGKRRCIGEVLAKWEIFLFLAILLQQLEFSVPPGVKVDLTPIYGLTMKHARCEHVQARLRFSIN

The experiment addresses Cytochrome P450 1A2 (Homo sapiens) (UniProt P05177). Description: Cytochrome panel assay with activity outcomes. Particulars: recombinant CYP, pro-luciferin dealkylation, luminescence, p450-cyp1a2; series mostly up to 57.1 µM.
In the case of `CCN1CCN(c2cc(=O)n(-c3cc(Cl)ccc3C)c(=O)[nH]2)CC1`, the AC50 result was “inactive”.

In the case of `C=C(C)CNCCN`, the activity, negative = inhibition is 2.24% [at 2.29 µM].

`Clc1cccc(Cl)c1CSc1nnc(/C=C/c2ccccc2)o1`: the AC50 is 4.47 µM (active).

On to `C[N+](C)(C)c1nc(N)nc2c1ncn2[C@H]1O[C@@H](CO)[C@@H](O)[C@H]1O`, for which the activity, negative = inhibition is -4.9% [at 2.29 µM].

For `O=c1c(-c2cc(F)cc(F)c2)nc2cncnc2n1-c1ccccc1`, the AC50 was 12.6 µM (active).

With `Cc1ccc(/C=C/C(=O)NC(=S)Nc2ccccc2C(=O)NC2CCCCC2)cc1`, the AC50 entry was “inactive”.

With `Clc1ccc(Cc2nc(-c3cccnc3)no2)cc1`, the AC50 is 1 µM (active).

Take `CCN(CC)CCCN(Cc1cc2ccc(C)c(C)c2[nH]c1=O)C(=O)NC1CCCCC1`: the AC50 result is “inactive”.

For `COc1cc(/C=N\Nc2nc3ccccc3[nH]2)cc(OC)c1OC`, the half-maximal activity concentration (AC50) is 10 µM (active).

For `CC(C)=CCC/C(C)=C/CO/N=C1/C[C@@H](O)[C@@H](O)[C@@H]2[C@@H]3C(=O)N(C(C)(C)C)C(=O)[C@H]3CC[C@H]12`, the activity, negative = inhibition was -9.03% [at 11.4 µM].

In the case of `COCC(C)NCc1cccc([N+](=O)[O-])c1` (configuration not stated), the AC50 entry was “inactive”.

For `C[C@@H](NCc1cc(Br)cc2[nH]c(=O)c(=O)[nH]c12)P(=O)(O)O`, the AC50 entry is “inactive”.

Turning to `COCCCNC(=O)c1c(NC(=O)c2cccs2)sc2c1CCCC2`, the concentration at half-maximal activity (AC50) is 0.251 µM (active).

Take `O=c1oc(-c2cccs2)nc2ccc(Br)cc12`: the AC50 is 2.51 µM (active).

For the compound `Oc1ccc(-c2nc(-c3ccc(F)cc3)c(-c3ccncc3)[nH]2)cc1`, the AC50 is 15.8 µM (active).

In the case of `COc1ccc(F)cc1S(=O)(=O)NC(Cc1ccccc1)C(N)=O` (configuration not stated), the AC50 result was “inactive”.

For the compound `COc1ccccc1NC(=O)c1cnc2n(c1=O)CCS2`, the AC50 is 2.24 µM (active).

Take `CC(=O)N1CCC[C@@]2(CCN(c3ncccn3)C2)C1`: the AC50 result is “inactive”.

Take `Cc1ccc(CS(=O)(=O)CCC(=O)NCc2ccccn2)cc1`: the AC50 entry was “inactive”.

Consider `O=c1c(-c2cccs2)nc2cnc(N3CCNCC3)nc2n1-c1ccccc1`, for which the AC50 was 2.51 µM (active).

On to `CCOc1ccc(N2C(=O)CS/C2=N/NC(=O)COc2ccc3ccccc3c2)cc1`, for which the AC50 is 14.1 µM (active).

`O=C1CC(c2ccc(F)cc2)Cc2nc(NCC3CCCO3)ncc21` (configuration not stated): the AC50 is 22.4 µM (active).

Take `Cc1noc(C)c1-c1ccc2ncnc(NCc3cccs3)c2c1`: the AC50 was 0.398 µM (active).

Consider `O=C(OCc1ccccn1)c1ccc(COc2ccccc2Cl)o1`, for which the AC50 is 7.08 µM (active).

For `CNC(=O)[C@@H]1O[C@@H](n2cnc3c(NCc4cccc(I)c4)ncnc32)[C@H](O)[C@@H]1O`, the AC50 result was “inactive”.

For the compound `CCOc1ccccc1Nc1ccc(N)cc1S(=O)(=O)O`, the activity, negative = inhibition was -12.6% [at 2.29 µM].

As for `COc1ccc(NC(=O)CSc2ccc3c4c(cccc24)C(=O)c2ccccc2-3)cc1`, the AC50 is 1.58 µM (active).

Consider `N#CCCn1c(=O)c(-c2cccs2)nc2cnc(Oc3cccc(Cl)c3)nc21`, for which the AC50 was 3.16 µM (active).

Take `Cc1ccc(NC(=O)/C(=C/c2cccc([N+](=O)[O-])c2)NC(=O)C2CCCCC2)c(C)c1`: the AC50 entry is “inactive”.

`COc1ccccc1CNc1ccnc(-c2ccccc2C(F)(F)F)n1`: the AC50 was 10 µM (active).

As to `CN1CCN(c2ncnc3ccc(-c4ccccc4C#N)cc23)CC1`, the AC50 is 3.16 µM (active).

On to `c1cc(CSSCc2ccncc2)ccn1`, for which the AC50 is 2 µM (active).

In the case of `COC(=O)CNC(=O)/C=C/c1ccc(OC)cc1`, the AC50 is 12.6 µM (active).

For the compound `COc1ccc(CCNC(=O)c2nnn(CC(=O)Nc3ccccc3C)c2N)cc1OC`, the AC50 entry is “inactive”.

For `CSc1nsc(SC)c1NC(=O)OCC1CCCO1` (configuration not stated), the AC50 is 20 µM (active).

In the case of `Cn1c(=O)c2c(ncn2C[C@@H](O)CO)n(C)c1=O`, the AC50 result is “inactive”.

Take `CCOC(=O)c1oc2ccccc2c1NC(=O)c1ccc(S(=O)(=O)N(C)C)cc1`: the AC50 is 12.6 µM (active).

In the case of `CCCCn1c(SCC(=O)N2CCCC2)nc2c1c(=O)n(C)c(=O)n2C`, the AC50 entry was “inactive”.

As to `CC1=C(C#N)C(NC(=O)C2CCCCC2)(C(F)(F)F)C(=O)N1` (configuration not stated), the AC50 result is “inactive”.

Regarding `CC(NC(=O)c1cccc(F)c1)C(c1cccs1)N1CCN(C)CC1` (configuration not stated), the AC50 entry was “inactive”.

On to `O=c1cnc2cnc(Oc3ccccc3)nc2n1CCc1ccccc1`, for which the AC50 is 3.16 µM (active).

On to `O=C(O)CCc1nc(-c2ccccc2-n2cccc2)no1`, for which the activity, negative = inhibition is -17.3% [at 2.29 µM].

`CC(=O)NCCNc1ncnc2ccc(-c3cccc(NS(C)(=O)=O)c3)cc12`: the AC50 is 15.8 µM (active).

For `COc1cc2ccc([C@H](C)NCC#N)cc2cc1OC`, the AC50 is 0.501 µM (active).

For the compound `CN1CCN(c2ncc3ncc(=O)n(-c4ccccc4)c3n2)CC1`, the AC50 is 2.51 µM (active).

For the compound `Cc1nc2cnc(N(C)C)nc2n(CCc2ccccc2)c1=O`, the AC50 was 1.26 µM (active).

In the case of `CCCOc1ccc(C(=O)OCCN(CC)CC)cc1N`, the AC50 is 5.01 µM (active).

Consider `CN(Cc1ccco1)c1nc(-c2cccnc2)nc2ccccc12`, for which the AC50 was 0.316 µM (active).

In the case of `O=c1c2ccccc2nc2n1CCc1c-2[nH]c2ccccc12`, the half-maximal activity concentration (AC50) was 0.316 µM (active).

As to `COC(=O)N/N=C\C=C\c1ccc2c(c1)OCO2`, the AC50 entry was “inactive”.

For the compound `O=c1c(-c2cc(F)cc(F)c2)nc2cncnc2n1C1CC1`, the AC50 is 1.26 µM (active).

In the case of `Cn1c(-c2ccc3c(c2)OCO3)cc(=O)c2ccccc21`, the AC50 is 5.01 µM (active).

On to `Cn1cccc1C(=O)N1CCC[C@@]2(CCN(Cc3cc(C(F)(F)F)cc(C(F)(F)F)c3)C2)C1`, for which the AC50 entry was “inactive”.

As for `CCC[C@@H]1O[C@@H]2C[C@@H]3[C@H]4CCC5=CC(=O)C=C[C@@]5(C)[C@H]4[C@H](O)C[C@@]3(C)[C@@]2(C(=O)CO)O1`, the AC50 entry is “inactive”.

As to `O=C1Nc2ccc([N+](=O)[O-])cc2C1(O)N1CCCCCC1` (configuration not stated), the AC50 result is “inactive”.

With `Cn1ccc2cc3c(cc21)CCN3C(=O)Nc1cccnc1`, the AC50 was 25.1 nM (active) and 3.98 nM (active).

Regarding `COc1ccc(-n2c(=O)c(C)nc3cnc(N4CCNCC4)nc32)cc1`, the AC50 is 15.8 µM (active).

`O=C1COc2ccccc2CN1`: the AC50 entry is “inactive”.

On to `CCCCNC(=O)c1cc2nc3c(c(C(F)(F)F)n2n1)CCc1ccccc1-3`, for which the AC50 is 2.51 µM (active).

In the case of `CN(C)c1ccc(-c2cncnc2Nc2ccc(F)cc2)cc1`, the AC50 was 0.501 µM (active).

With `CN(C)c1ccc(-c2nc(N(C)Cc3ccco3)c3ccccc3n2)cc1`, the AC50 was 0.631 µM (active).

`O=c1c(-c2ccc(F)cc2)nc2cnc(N3CCNCC3)nc2n1-c1ccccc1`: the AC50 was 10 µM (active).

As for `CCN(CC)CCOC(=O)c1cc(Cl)c(N)cc1OC`, the AC50 is 12.6 µM (active).

Consider `OC[C@@H]1O[C@@H](n2cnc3c(N[C@@H]4C[C@@H]5CC[C@H]4C5)ncnc32)[C@@H](O)[C@H]1O`, for which the AC50 result was “inactive”.

With `C[N+](C)(C)CCO`, the AC50 entry is “inactive”.

As for `COc1ccc2c(c1OC)C(=O)OC2[C@H]1c2c(cc3c(c2OC)OCO3)CCN1C` (some centres not stated), the AC50 entry was “inactive”.

With `COc1ccc2[nH]cc(CCNc3nc(-c4ccccc4OC)nc4ccccc34)c2c1`, the AC50 is 6.31 µM (active).

In the case of `CCCC[C@@H]1C[C@H]1C(NC(=O)c1cccs1)c1ccc(Cl)cc1` (some centres not stated), the AC50 was 1 µM (active).

With `Cc1cc(C)nc(NN2C(=O)/C(=C/c3ccccc3)SC2=S)n1`, the AC50 result was “inactive”.

On to `COc1ccc(CNc2nc(-c3ccccc3CN(C)C)nc3ccccc23)c(OC)c1`, for which the AC50 was 10 µM (active).

As for `C=CCNC(=O)c1ccc(Cn2c(=S)[nH]c3cc4c(cc3c2=O)OCO4)cc1`, the AC50 was 8.91 µM (active).

For `Cc1ccccc1C(C(=O)NCc1ccccc1)N(Cc1ccco1)C(=O)c1ccccn1` (configuration not stated), the AC50 result is “inactive”.

As for `Nc1c2c(nc3ccccc13)CCC[C@H]2O`, the AC50 is 10 µM (active).

On to `O=C(c1cccc(F)c1)N1CCC2(CCN(Cc3cc(C(F)(F)F)cc(C(F)(F)F)c3)CC2)CC1`, for which the AC50 entry is “inactive”.

As to `CN(C)c1ncc2nc(CCc3ccccc3)c(=O)n(Cc3ccc(F)cc3)c2n1`, the AC50 is 10 µM (active).

For `CS(=O)(=O)N1CCC[C@@]2(CCN(C(=O)Nc3cccc(C#N)c3)C2)C1`, the AC50 result was “inactive”.

With `O=C1NC(O)=NC1(c1ccccc1)c1ccccc1`, the AC50 result was “inactive”.

For the compound `CNc1cc(-c2ccccc2C)ncn1`, the AC50 is 10 µM (active).

For `CCN(CC)S(=O)(=O)c1ccc(OC)c(NC(=O)CSc2ccccc2)c1`, the AC50 is 15.8 µM (active).

With `COc1ccc2sc3ccccc3c(=O)c2c1OC`, the AC50 was 3.55 µM (active).

Regarding `CC(=O)OC[C@@H]1O[C@@H](O/N=C2/C[C@@H](O)[C@@H](O)[C@@H]3[C@@H]4C(=O)N(Cc5ccc6c(c5)OCO6)C(=O)[C@H]4CC[C@@H]23)[C@H](OC(C)=O)[C@H](OC(C)=O)[C@@H]1OC(C)=O`, the activity, negative = inhibition was -15% [at 11.4 µM].

Turning to `CC1CCN(CC[C@@H]2CCCN2S(=O)(=O)c2cccc(O)c2)CC1`, the AC50 result was “inactive”.

For the compound `CCC[C@@H]1C[C@@]1(CCC)C(NC(=O)c1ccc(-c2ccccc2)cc1)c1cccc(Cl)c1` (some centres not stated), the AC50 result is “inactive”.

Take `CNc1nc(-c2ccccc2C)nc2ccccc12`: the AC50 was 0.501 µM (active).

For the compound `COc1ccc2[nH]cc(CCNc3ccnc(-c4ccc(C(=O)N(C)C)cc4)n3)c2c1`, the AC50 was 12.6 µM (active).

On to `CN1CCC(=C2c3ccccc3CC(=O)c3sccc32)CC1`, for which the AC50 entry is “inactive”.

On to `Nc1nnc(SCCOc2cccc(Br)c2)s1`, for which the AC50 was 5.01 µM (active).

`CSc1nnc(-c2sc(-c3ccccc3)nc2C)n1C`: the AC50 was 11.2 µM (active).

As to `O=C(c1cc(C(F)(F)F)cc(C(F)(F)F)c1)N1CCC2(CC1)CN(c1ccccc1)C2`, the AC50 result is “inactive”.

For the compound `CCC(C)Nc1nc(OCC(F)(F)F)nc(OCC(F)(F)F)n1` (configuration not stated), the half-maximal activity concentration (AC50) was 10 µM (active).

As for `COc1ccc2nc(C)cc(SCC(=O)Nc3c(C)cc(C)cc3C)c2c1`, the AC50 result was “inactive”.

Turning to `COc1ccc(Cc2nnc(NC(=O)c3cccc([N+](=O)[O-])c3C)s2)cc1`, the AC50 result was “inactive”.

`Cc1cccc(NS(=O)(=O)c2c(C)n[nH]c2C)c1`: the AC50 result is “inactive”.

Consider `CN(Cc1ccco1)c1nc(-c2ccoc2)nc2ccccc12`, for which the AC50 was 0.398 µM (active).

On to `O=C1CC(c2ccccc2)Cc2nc(N3CCc4ccccc4C3)ncc21` (configuration not stated), for which the AC50 was 3.55 µM (active).

In the case of `c1ccc(-c2cccc(N3CCC4(CCNCC4)CC3)c2)cc1`, the AC50 is 15.8 µM (active).

In the case of `COC(=O)/C=C/CSC1=N/C(=C/c2ccc(-n3cncn3)cc2)C(=O)N1`, the AC50 is 1 µM (active).
